Results filed as inconclusive are left out. A number with no mark means an inactive call. Calls of active or inactive are those of the source. Calls follow the shape of the dose curve; as a rule, active = well fitted curve in the direction sought with a large enough effect; inconclusive = small, poorly fitted or top-dose-only effect, or another doubt; inactive = no such curve, though single readings can be large or run the other way.
% is scaled to controls: 0 for no effect and ±100 for the full control effect; potency is read from the fitted curve at half-maximal effect.

This assay is described as follows: qHTS Assay for Identifying Gametocytocidal Compounds (AID 743244).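 As to max response: actives lower the fluorescent signal which means gametocytes are killed.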 To be noted: P. falciparum 3D7 stage III-V gametocytes, alamarBlue, 72 h; max response: hits give low values. A digest of the protocol: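 A resazurin-based viability read-out was applied to mature P. falciparum gametocytes: 72 h compound treatment, then 24 h dye incubation, with falling fluorescence signalling gametocytocidal effect.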
With `CO[C@H]1C=CO[C@@]2(C)Oc3c(C)c(O)c4c(O)c(c(/C=N/N5CCN(C6CCCC6)CC5)c(O)c4c3C2=O)NC(=O)/C(C)=C\C=C[C@H](C)[C@H](O)[C@@H](C)[C@@H](O)[C@@H](C)[C@H](OC(C)=O)[C@@H]1C`, the Potency was 10 µM (active).
Still for that read-out and setting: the result for `C=C1CC[C@@H]2[C@](C)(CO)[C@H](O)CC[C@@]2(C)[C@@H]1C/C=C1/C(=O)OC[C@H]1O` reads 20 µM (active).
For the compound `Nc1c(Br)cc(Br)cc1CNC1CCC(O)CC1` (stereo unspecified), the max response is 19%.
Regarding `CC(C)(C)C1(O)CCN2CC3c4ccccc4CCc4cccc(c43)C2C1` (stereo unspecified), the max response was 10.9%.
Turning to `Cc1cn([C@H]2C[C@H](O)[C@@H](CO)O2)c(=O)[nH]c1=O`, the max response is 5.37%.
Regarding `CO[C@H]1C=CO[C@@]2(C)Oc3c(C)c(O)c4c(O)c(c5c(nc6cc(C)ccn65)c4c3C2=O)NC(=O)/C(C)=C\C=C[C@H](C)[C@H](O)[C@@H](C)[C@@H](O)[C@@H](C)[C@H](OC(C)=O)[C@@H]1C`, the Potency is 12.6 µM (active).
As for `COc1ccc(C[C@H](N)C(=O)N[C@H]2[C@@H](O)[C@H](n3cnc4c(N(C)C)ncnc43)O[C@@H]2CO)cc1`, the Potency is 1.05 µM (active).
The same measure, in the same setting: with `CC[C@@H](C(=O)[C@@H](C)[C@@H](O)[C@H](C)CCc1ccc(C)c(O)c1C(=O)O)[C@H]1O[C@](CC)([C@H]2CC[C@](O)(CC)[C@H](C)O2)C[C@@H]1C` the figure was 7.08 µM (active).
For `CC1(C)S[C@@H]2[C@H](NC(=O)C(C(=O)O)c3ccsc3)C(=O)N2[C@H]1C(=O)O` (stereo partly specified), the max response was 10.2%.
In the case of `CC(=O)Oc1c(C)cc(OCC(O)CNC(C)C)c(C)c1C` (stereo unspecified), the Potency is 15.8 µM (active).
For the compound `CC1(C)S[C@@H]2[C@H](NC(=O)[C@@H](NC(=O)N3CCNC3=O)c3ccccc3)C(=O)N2[C@H]1C(=O)O`, the max response was 5.13%.

Source of the values: PubChem BioAssay (NCATS).
